The source made the active and inactive calls. The calls were made as follows: active = hit-call score of the fitted dose curve at least 0.9, where 1 is the maximum; inconclusive = response in the unintended direction; inactive = score below 0.9.

Chain of Estrogen receptor (Homo sapiens) (P03372 whole entry, looked up): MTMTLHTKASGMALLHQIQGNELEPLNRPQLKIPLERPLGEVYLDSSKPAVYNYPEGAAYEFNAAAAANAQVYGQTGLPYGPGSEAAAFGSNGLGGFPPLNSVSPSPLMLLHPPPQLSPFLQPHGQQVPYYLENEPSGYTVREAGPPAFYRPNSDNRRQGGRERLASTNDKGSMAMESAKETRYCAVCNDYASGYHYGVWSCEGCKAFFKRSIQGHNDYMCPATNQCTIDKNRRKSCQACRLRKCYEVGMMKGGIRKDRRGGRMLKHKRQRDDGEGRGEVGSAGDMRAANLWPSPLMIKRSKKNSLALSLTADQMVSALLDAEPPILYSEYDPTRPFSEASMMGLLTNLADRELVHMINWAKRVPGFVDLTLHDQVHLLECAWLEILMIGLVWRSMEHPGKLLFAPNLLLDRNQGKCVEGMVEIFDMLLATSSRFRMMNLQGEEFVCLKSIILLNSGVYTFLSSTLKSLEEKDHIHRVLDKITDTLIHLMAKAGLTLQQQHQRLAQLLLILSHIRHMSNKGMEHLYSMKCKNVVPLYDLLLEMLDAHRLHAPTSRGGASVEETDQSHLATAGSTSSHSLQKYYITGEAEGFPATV

In this assay the target is Estrogen receptor (Homo sapiens) (UniProt P03372). Briefly: OT_ERa_GFPERaERE_0120: Odyssey Thera (OT) 2-hour HeLa Transcription Induction Assay for Estrogen Receptor (AID 2283382). The procedure:
OT_ERa_GFPERaERE_0120 is a cell-based, single-readout assay that uses HeLa, a human cervix cell line, with measurements taken at 2 hours after chemical dosing in a 384-well plate.OT_ERa_GFPERaERE_0120 is one of one assay component(s) measured or calculated from the OT_ERa_GFPERaERE_0120 assay. It is designed to make measurements of fluorescent protein induction, a form of inducible reporter, as detected with optical microscopy: fluorescence microscopy signals by Microscopy technology.Data from the assay component OT_ERa_GFPERaERE_0120 was analyzed into 1 assay endpoint. This assay endpoint, OT_ERa_EREGFP_0120, was analyzed in the positive analysis fitting direction relative to DMSO as the negative control and baseline of activity. Using a type of inducible reporter, measures of receptor for gain-of-signal activity can be used to understand the reporter gene at the pathway-level as they relate to the gene ESR1. Furthermore, this assay endpoint can be referred to as a primary readout, because the performed assay has only produced 1 assay endpoint. To generalize the intended target to other relatable targets, this assay endpoint is annotated to the nuclear receptor intended target family, where the subfamily is steroidal.
All assay endpoints are quantified using high content image analysis algorithms.
Regarding `[Na+]`, the outcome was inactive. Regarding `O=C(O)C1=NN(c2ccc(S(=O)(=O)O)cc2)C(=O)C1`, the compound was classed as inactive. For the compound `CC(=O)CC(=O)N(C)C`, the compound was called inactive. To `OC[C@H]1O[C@@H](O[C@H]2[C@H](O)[C@@H](O)[C@H](O)O[C@@H]2CO)[C@H](O)[C@@H](O)[C@H]1O` belongs “inactive”; to `NC(=O)c1cccnc1`, “inactive”. With `CCCCCCCCCCO[C@@H]1O[C@H](CO)[C@@H](O)[C@H](O)[C@H]1O`, the compound was classed as inactive. `CCNC(=S)NCC`: the result was inactive. In the case of `CC(=O)c1ccc2ccccc2c1`, the result was inactive. Turning to `CC(O)CNCC(C)O` (stereo not given), the call was inactive. Consider `CC(=O)C1C(=O)C=C(C)OC1=O` (stereo not given), for which the result was inactive.

Consider `CCCc1ccc(N)cc1`, for which the compound was called inactive. Turning to `CC1=CCC(C(C)(C)O)CC1` (stereo not given), the compound was called inactive. To `CCCCCCCC(=O)N(C)C` belongs “inactive”; to `COC(=O)C(C)Oc1ccc(Oc2ncc(C(F)(F)F)cc2Cl)cc1` (stereo not given), “inactive”; to `CCC(C)(C)C1CCC(=O)CC1`, “inactive”. As for `CCc1cccc(O)c1`, the entry is “inactive”. As for `CC(C)(C)c1ccc(S)cc1`, the result was inactive. Turning to `CC(=O)OC(C)(C)C`, the compound was classed as inactive. Turning to `OC[C@@H](O)[C@H](O)[C@@H](O)[C@@H](O)CO`, the compound was classed as inactive. As for `CC(C)(C)c1cccc(O)c1`, the entry is “inactive”; as for `CCCCOCCOCCO`, “inactive”. To `CCCCCCCCCCCCN1CCOCC1` belongs “inactive”. `CCCCCCCCCO`: the outcome was inactive. Consider `CCCC(O)C(CC)CO` (stereo not given), for which the compound was classed as inactive. To `O=C(O)c1ccccc1O` belongs “inactive”. To `COC(=O)c1ccc(C(=O)OC)cc1` belongs “inactive”; to `CC(CCO)CC(C)(C)C` (stereo not given), “inactive”; to `CC(=O)OC/C=C(C)/C=C/C=C(C)/C=C/C1=C(C)CCCC1(C)C`, “inactive”. On to `COc1cc(OC)c2ccc(=O)oc2c1`, for which the compound was classed as inactive. For the compound `Cc1cccc(O)c1`, the outcome was inactive. In the case of `CC(=O)c1ccc(O)cc1`, the result was inactive.

Regarding `O=C(O)CS`, the compound was called inactive. As for `CCOCC(C)O` (stereo not given), the entry is “inactive”; as for `CC(C)N(c1ccccc1)C(C)C`, “inactive”; as for `C=CC(C)CCCC(C)(C)O` (stereo not given), “inactive”. In the case of `CC(O)CN` (stereo not given), the call was inactive. For the compound `CCCc1ccc(O)cc1`, the compound was called inactive. As for `c1ccc2scnc2c1`, the call was inactive.

Turning to `CN1CCc2cccc3c2[C@H]1Cc1ccc(O)c(O)c1-3`, the result was inactive.

As to `CCO[Si](CC)(OCC)OCC`, the call was inactive.

Values taken from PubChem BioAssay (EPA / NIEHS).
